SMILES strings stand for the structures. Results filed as inconclusive are left out. Entries that show only a call come without a potency. Activity calls are given as the source filed them. Calls follow the shape of the dose curve; as a rule, active = well fitted inhibition curve with a large enough effect; inconclusive = small, poorly fitted or top-dose-only effect; inactive = flat fitted curve, though single readings scatter.

Chain of Calcium and integrin-binding protein 1 (Homo sapiens) (Q99828 whole entry, looked up): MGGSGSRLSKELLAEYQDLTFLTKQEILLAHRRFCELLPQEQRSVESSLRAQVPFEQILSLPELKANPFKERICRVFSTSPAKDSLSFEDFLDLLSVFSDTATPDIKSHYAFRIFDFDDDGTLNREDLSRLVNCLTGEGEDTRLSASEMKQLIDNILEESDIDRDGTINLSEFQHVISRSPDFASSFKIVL

The assay has as its target Calcium and integrin-binding protein 1 (Homo sapiens) (UniProt Q99828). The assay is described as follows: Primary qHTS for Identification of Calcium Integrin Binding Protein 1 (CIB1) Competitor (AID 1508620).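 Also: GST tagged CIB1 binding a fluorescein labelled alphaIIb integrin peptide tracer; top concentration of the series differs between compounds.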 Conditions: CIB1-GST / FITC-alphaIIb peptide fluorescence polarization; series mostly up to 57.7 µM. The procedure, abridged: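 Fluorescence polarization competition: CIB1-GST (1 uM final) preincubated with compound 15 min at room temperature, then FITC-labeled alphaIIb peptide (100 nM final) added for another 15 min. Polarization read at Ex 480/Em 540.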
On the technique in general: In qHTS, concentration-response curves come from the screen itself.
For `CC(C)c1ccc(CC(=O)N2CCC[C@@H](c3cccc(OC(C)(C)C(=O)O)c3)C2)cc1`, the Potency result was “inactive”. Consider `CCC(NC(=O)CC(NC(=O)C(CO)NC(=O)C(CC)NC(=O)c1ccc[nH]1)c1ccccc1)C(=O)O` (stereo not given), for which the Potency entry is “inactive”. Take `CC1(C(=O)O)CCCC2(C)C1CCC13CC(CCC21)C1(CO)OC31` (stereo not given): the Potency entry was “inactive”.

`C=CCc1ccc(O[C@@H]2O[C@H](CO)[C@@H](O)[C@H](O)[C@H]2O)c(OC)c1`: the Potency entry is “inactive”. For the compound `C=C[C@](C)(CC/C=C(\C)C(=O)O)O[C@@H]1OC[C@H](O)[C@H](O)[C@H]1O`, the Potency result is “inactive”. In the case of `CC1CCC2(C(=O)OC3OC(CO)C(O)C(O)C3O)CCC3(C(=O)O)C(=CCC4C5(C)CCC(OC6OC(C)C(O)C(O)C6O)C(C)(C)C5CCC43C)C2C1C` (stereo not given), the Potency entry was “inactive”. Take `C=C1CCC(OC(C)=O)C2(C)CC3(O)OC(=O)C(C)=C3CC12` (stereo not given): the Potency entry was “inactive”. Regarding `COC(=O)C1=CO[C@@H](O[C@@H]2O[C@H](COC(=O)/C=C/c3cc(OC)c(O)c(OC)c3)[C@@H](O)[C@H](O)[C@H]2O)[C@@H]2C(CO)=CC[C@H]12`, the Potency result is “inactive”.

For the compound `COc1c(OC2OC(CO)C(O)C(O)C2O)ccc(O)c1C(=O)OCc1ccccc1O[C@@H]1O[C@H](CO)[C@@H](O)[C@H](O)[C@H]1O` (stereo not given in full), the Potency result was “inactive”. Consider `COc1cc(COC2OC(CO)C(O)C(O)C2O)cc(OC)c1O` (stereo not given), for which the Potency entry was “inactive”.

With `CC(=O)C1CCC2(C)C3=C(CCC12C)C1(C)CCC(=O)C(C)(C)C1CC3` (stereo not given), the Potency entry was “inactive”. In the case of `CC(=O)OC[C@@]12[C@H](O)C[C@]3(C)C(=CCC4[C@@]5(C)CC[C@H](O[C@@H]6O[C@H](C(=O)O)[C@@H](O[C@@H]7O[C@H](CO)[C@@H](O)[C@H](O)[C@H]7O)[C@H](O)[C@H]6O[C@@H]6O[C@H](CO)[C@@H](O)[C@H](O)[C@H]6O)[C@](C)(CO)C5CC[C@]43C)[C@@H]1CC(C)(C)[C@@H](OC(C)=O)[C@@H]2O` (stereo not given in full), the Potency entry is “inactive”.

With `NC(=O)Nc1cc(-c2ccc(CN3CCOCC3)c(F)c2)sc1C(=O)N[C@H]1CCCNC1`, the Potency result was “inactive”. For the compound `CC(=O)O[C@H]1[C@H](Oc2ccccc2COC(=O)C2(O)C=CCCC2=O)O[C@H](CO)[C@@H](O)[C@@H]1O` (stereo not given in full), the Potency result was “inactive”. With `CCOc1nc2cccc(C(=O)OCc3oc(=O)oc3C)c2n1Cc1ccc(-c2ccccc2-c2noc(O)n2)cc1`, the Potency entry is “inactive”. As for `O=C(OCC12OC1C=CC(OC(=O)c1ccccc1)C2O)c1ccccc1` (stereo not given), the Potency result was “inactive”. Still for that read-out and setting: the same measure for `CCC[C@@H]1C[C@@H](C(=O)N[C@@H]([C@H]2O[C@H](SC)[C@H](OP(=O)(O)O)[C@@H](O)[C@H]2O)[C@H](C)Cl)N(C)C1`: “inactive”; for `CCOc1c2c(c(OCC)c3ccccc13)C(=O)N(c1ccc(CC(=O)NS(=O)(=O)c3ccccc3)cc1)C2`: “inactive”. Same read-out and setting: the same measure for `COc1cc(C(O)C(CO)Oc2ccc(CCCO[C@@H]3O[C@@H](C)[C@H](O)[C@@H](O)[C@H]3O)cc2OC)ccc1O` (stereo not given in full): “inactive”; for `C=C1[C@@H]2CC[C@@]3(C)[C@H](c4ccoc4)OC(=O)C[C@]13O[C@H]1CC(=O)C(C)(C)[C@H](CC(=O)OC)[C@]12C`: “inactive”. Take `COC(=O)C1C(CC(C)=O)C=CC(O)C12Oc1cc(C)cc(O)c1C2=O` (stereo not given): the Potency result is “inactive”. Turning to `C/C=C/C=C/C(CC(=O)O)Nc1ccc(C=O)cc1` (stereo not given), the Potency entry was “inactive”. Regarding `CC(C)C1(O[C@@H]2O[C@H](CO)[C@@H](O)[C@H](O)[C@H]2O)CC=C(CO)CC1` (stereo not given in full), the Potency result is “inactive”.

In the case of `CC(=O)OC1C=C(C(=O)O)C2(CO)CCC(C)C(C)(CCc3ccoc3)C2C1` (stereo not given), the Potency result was “inactive”. As to `C=C(C)C(C)C1OC23CC4(CO2)C(CCC2C5(C)CCC(OC6OCC(O)C(OC7OC(CO)C(O)C(OC8OCC(O)C(O)C8O)C7O)C6OC6OC(CO)C(O)C6O)C(C)(C)C5CCC24C)C3C(C)(O)C1OC(C)=O` (stereo not given), the Potency entry is “inactive”.

Turning to `C=C1CC[C@H]2[C@@H](/C=C(\C)C(=O)[C@@]3(OC(C)=O)C[C@H](C)[C@H](OC(C)=O)[C@@H]3[C@H]1OC(C)=O)C2(C)C`, the Potency result is “inactive”.

With `CC[C@H](/C=C/[C@@H](C)[C@H]1CC[C@H]2[C@@H]3CC=C4C[C@@H](O)CC[C@]4(C)[C@H]3CC[C@]12C)C(C)C`, the activity change, negative = inhibition was 1.65% [at 12.4 µM] (inactive). As for `CC1CCC2C(C)(C)CC(C)(CO)C2(O)C1C(=O)O` (stereo not given), the Potency entry is “inactive”. For the compound `O=C(/C=C/c1ccc(O)cc1)OC[C@]12O[C@H]1[C@@H](O)[C@@H]1C=CO[C@@H](O[C@@H]3O[C@H](CO)[C@@H](O)[C@H](O)[C@H]3O)[C@@H]12`, the Potency result was “inactive”. Same read-out and setting: the same measure for `CC1CC(O)CC(C)(C)C1(O)CCO` (stereo not given): “inactive”; for `CC1=CC(=O)CC(C)(C)C1(O)CCC(C)O` (stereo not given): “inactive”. On to `COc1cc(/C=C/C(=O)O[C@H]2[C@H](O)[C@@H](CO)O[C@@]2(CO)O[C@H]2O[C@H](COC(=O)c3ccc(O)cc3)[C@@H](O)[C@H](O)[C@H]2O)cc(OC)c1OC`, for which the Potency result was “inactive”. For the compound `CCC(CCO[C@@H]1O[C@H](CO[C@H]2OC[C@](O)(CO)[C@H]2O)[C@@H](O)[C@H](O)[C@H]1O)C(C)(C)O` (stereo not given in full), the Potency result was “inactive”. `CCOC(=O)c1ccnc(CNCC(=O)N(CC)CCN(C)C)c1`: the Potency result was “inactive”. With `CC1CCC2(NC1)OC1C(=O)C3C4CCC5CC(O[C@@H]6O[C@H](CO)[C@@H](O)[C@H](O)[C@H]6O[C@@H]6O[C@@H](C)[C@H](O)[C@@H](O)[C@H]6O)CCC5(C)C4CCC3(C)C1C2C` (stereo not given in full), the Potency result was “inactive”. Consider `C[C@@H]1O[C@@H](O[C@@H]2[C@@H](O)[C@@H](O)[C@H](O[C@@H]3[C@@H](O)[C@@H](O[C@]4(CO)O[C@H](CO)[C@@H](O)[C@@H]4OC(=O)/C=C/c4ccc(O)cc4)O[C@H](CO)[C@H]3OC(=O)/C=C/c3ccc(O)cc3)O[C@H]2C)[C@H](O)[C@H](O)[C@H]1O`, for which the Potency entry is “inactive”. As to `C[C@@H]1C(=O)O[C@H]2CC34[C@H]5C[C@@H](C(C)(C)C)C36[C@@H](OC(=O)[C@@H]6O)O[C@@]4(C(=O)O5)[C@]21O` (stereo not given in full), the Potency entry is “inactive”. On the same count and under the same terms, the same measure for `C=C/C=C/[C@@H]1OC[C@H](/C=C/C=C/C)[C@H]1O`: “inactive”. With `C/C=C/C1=CC2=C(CO1)C(=O)[C@](C)(O)[C@H](OC(=O)c1c(O)cc(OC)c(O)c1C)C2`, the Potency entry is “inactive”. For the compound `CC(=O)N1c2ccccc2C2(O)CC3C(=O)NC(CC(C)C)C(=O)N3C12` (stereo not given), the Potency entry is “inactive”.

The record behind these values is PubChem BioAssay (NCATS).
